Laboratory results from PubChem BioAssay (NCI).
This is part of a sample that, as a whole, favours compounds with a hit. Of some 83,000 tested, about 20% had one in any assay.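 Step 1: grow cells in 96-well plates. Step 2: add test compound at a single concentration. Step 3: incubate 48 h. Step 4: record percent growth.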 A number with no mark means an inactive call. Activity calls are given as the source filed them. The calls were made as follows: active = growth percent below 10; inactive = the rest.

Experiments:
Assay in all cases: NCI-60 one-dose screen, 48 h (100 = growth as untreated, 0 = no growth, -100 = all killed)
HCT-15 colon = conditions: 10 µM unless noted
HT29 colon = conditions: 10 µM unless noted
SNB-75 CNS = conditions: 10 µM unless noted
SNB-19 CNS = conditions: 10 µM unless noted
U251 CNS = conditions: 10 µM unless noted
PC-3 prostate = conditions: 10 µM unless noted
SK-MEL-5 melanoma = conditions: 10 µM unless noted
UACC-62 melanoma = conditions: 10 µM unless noted
LOX IMVI melanoma = conditions: 10 µM
SK-MEL-28 melanoma = conditions: 10 µM unless noted

Structure (SMILES)	growth (HCT-15 colon)	growth (HT29 colon)	growth (SNB-75 CNS) [%]	growth (SNB-19 CNS) [%]	growth (U251 CNS) [%]	growth (PC-3 prostate) [%]	growth (SK-MEL-5 melanoma)	growth (UACC-62 melanoma) [%]	growth (LOX IMVI melanoma)	growth (SK-MEL-28 melanoma) [%]
Clc1cccc(Cl)c1CSc1nc2ccccc2n2cccc12	68.2%	79.6%	86.5	105	95.3	96.5	103%	96.3	96.4%	103
CC(=O)N(C(C)=O)c1ccc(C)cc1	96%	105%	89.1	93.8	97.6	93.7	95.5%	91.4	92.1%	107
CCOC(=O)/C(C#N)=C\c1c[nH]c2ccccc12	93.8%	105%	85.9	97.6	98.1	99.1	106%	85.2	93.2%	206
O=C1NCC2CCCC1C2 (stereo not given)	104%	105%	77.2	99.6	112	114	107%	105	103%	110
O=C1Nc2ccccc2/C1=C\c1ccccc1O	93.3%	116%	64.9	101	93.5	96.8	92.6%	80.5	84.8%	97
Cc1ccc2nc(N)nnc2c1	102%	112%	90.5	102	111	96	108%	105	100%	110
CCOC(=O)c1ccc(NC(=O)Nc2nccs2)cc1	4.65% (active)	-25.6% (active)	61.5	11.6	12.5	22.8	-67.3% (active)	31.8	11.9%	40.9
O=C(CCl)Nc1ccccc1SCc1cc(Cl)cc2c1OCOC2	88.5%	82.5%	73.9	99.5	88.9	82.2	63.3%	81.2	-76% (active)	94
CC(C)(C)[Si](C)(C)OCC1OC(n2cnc3c(N)ncnc32)CC1OS(C)(=O)=O (stereo not given)	115%	108%	97.4	108	91.7	103	98.5%	90.4	95.4%	105
CCOP(=O)(NC(c1ccccc1)c1ccccc1)OCC	117%	107%	88.7	102	105	82.6	105%	114	93.1%	106
O=[N+]([O-])c1ccc2[nH]c(=S)n(/C=C(/c3ccc(Cl)cc3Cl)S(=O)(=O)Cc3ccc(Cl)cc3Cl)c2c1	101%	98.9%	108	102	98.1	94.7	101%	101	98.6%	110
NNc1ncnc2nc[nH]c12	44.1%	53.7%	89.3	96	72.2	63	71.9%	18.7	30.9%	105
Nc1ncnc(Nc2ccc(C(F)(F)F)cc2)n1	103%	103%	87.5	98.8	94.2	89.6	99.6%	89.1	100%	104
C/C(O)=C(/C=N/C(=S)Nc1ccccc1)C(=O)Nc1ccccc1C	96.7%	105%	92.4	93.9	95.4	86.5	93.9%	79.4	94.4%	110
CC(=O)O[C@H]1CC[C@]2(C)C3=C(C(=O)C[C@H]2C1(C)C)[C@]1(C)CC[C@H]([C@H](C)CCC(=O)O)[C@@]1(C)CC3=O	95.5%	89.7%	91.7	108	101	92.4	102%	106	98.1%	105
CC(C)Sc1ncnc2nc[nH]c12	103%	113%	115	99.5	107	91.6	104%	93.3	100%	82.8
NC(=O)N1CCOCC1	106%	92.4%	66	101	107	87.1	105%	104	107%	106
Cc1cc(C(=O)c2ccccc2)cc(C)c1O	96.4%	113%	87.8	120	98.1	93.5	104%	108	92.1%	115
O=[N+]([O-])c1c(Cl)ncnc1Cl	100%	107%	87.7	106	95.9	90.3	111%	110	107%	105
Cc1cccnc1NC1OC(=O)c2ccccc21 (stereo not given)	96.7%	104%	96.5	101	101	114	105%	96.6	94.9%	112
CCCCCCCCCCCCCC/C=C\C(CC(=O)O)C(=O)O (stereo not given)	107%	103%	90.1	103	107	96.2	104%	100	110%	108
O=C(O)c1c[nH]c2ccccc2c1=O	110%	97.6%	89.9	101	93.9	97.6	101%	101	97.2%	102
CSCC[C@@H]1C(=O)N(C)[C@H](C(C)(C)C)N1C(=O)c1ccccc1	113%	116%	85.2	114	99.3	104	106%	101	95.4%	107
CCOC(=O)CSCCC#N	100%	97.9%	97	104	105	97.8	111%	99.3	96.3%	96.6
C#CC(O)c1ccccc1 (stereo not given)	103%	105%	103	104	97.2	97.3	97.8%	103	103%	109
COC1(OC)C2(Cl)C(Cl)=C(Cl)C1(Cl)C1COCC12 (stereo not given)	103%	99.3%	86.3	100	103	97.6	102%	97.4	107%	105
COc1ccc2c(c1)Nc1ccccc1S2	104%	104%	108	110	97.2	97.9	101%	96.2	113%	114
Cc1nc(O)cc(=O)[nH]1	119%	108%	97.1	109	118	97	109%	113	108%	110
O=C(O)CC1=CCCCC1	98.1%	105%	89.6	97.2	105	96	101%	98	94.5%	95.5
Nc1cc2ccccc2c(O)c1O	16%	95.8%	90.4	90.2	40.2	43.7	74.7%	90.9	-52.6% (active)	110
